The list is not random: actives were taken first. Their share in the collection is about 2.1%.
Abeta yeast res: restores growth of yeast expressing A-beta42 peptide. yeast expressing A-beta42, growth rescue, OD600, 48 h; response scale: 0% DMSO, 100% iron-clioquinol control. Potency, µM (top dose mostly 46.1 µM), usual class: activators. actives 0.063% (n = 410,000); further: nearly all actives have a fitted effect of over 55% in size
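Yeast growth medium received pinned compounds, then yeast cells expressing toxic A-beta were added; plates incubated at 30 C for 48 hr. Growth read as absorbance at 600 nm, normalized to DMSO and equimolar FeCl3 plus clioquinol controls.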
Glioma ERSR ind: inducers of ER stress response in human glioma cells; U87-MG GRP78 promoter luciferase reporter, 16 h; Potency, µM, for inactives: at the top dose activation, hits mostly activators; actives 0.02% (n = 420,000); further: series mostly up to about 76 µM; % of control where 0% means no effect; nearly all actives have a fitted effect of over 35% in size
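Stably transfected U87-MG glioma cells carrying a GRP78-based luciferase sensor; 16 h compound incubation. Luminescence end-point read 10 min after Bright-Glo addition at room temperature.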
aSyn rescue: alpha-synuclein toxicity inhibition in yeast. Yeast expressing alpha-synuclein, growth rescue, BacTiter-Glo, 24 h. Potency, µM (doses to about 46.1 µM), without a hit: at the top dose growth rescue (activation), hits mostly activators. actives 0.14% (n = 370,000); further: % of control where 0% means no effect; nearly all actives have a fitted effect of over 65% in size
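Readout is rescue of growth in alpha-synuclein-expressing yeast, so inhibitors of toxicity appear as activators. Growth after 24 hr at 30 deg C in galactose medium is quantified by luminescence.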
AT treatment: candidate therapy for ataxia-telangiectasia; F2112 A-T fibroblasts, KAP-1 phosphorylation AlphaLISA; neocarzinostatin DNA damage 30 min before lysis; Potency, µM (titrated, usually from 57.5 µM), inactives show at the top dose activation, actives largely listed as activators; actives 0.19% (n = 320,000); further: % of control where 0% means no effect; nearly all actives have a fitted effect of over 45% in size
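hTERT-immortalized A-T patient fibroblasts (F2112), 500 cells/well in OPTI-MEM, 1% FBS, got compounds for 60 min, then NCS for 30 min at 37C. Lysates were then assayed for phospho-KAP-1 by AlphaLISA (anti-pKAP1 donor, anti-KAP1 acceptor beads), 6 hr at 25C.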
Mito fusion yeast: inhibitors of mitochondrial division or activators of mitochondrial fusion | S. cerevisiae fusion-defective mutant growth rescue, CellTiterGlo 48 h | Potency, µM (highest dose often 46.1 µM), without a hit: at the highest dose growth rescue (activation), usual class: activators | actives 0.23% (n = 320,000) | AID 485298; further: % of control where 0% means no effect; nearly all actives have a fitted effect of over 45% in size
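Temperature-sensitive fusion-defective S. cerevisiae (e.g. fzo1-1, mgm1-5) were grown with compound in YPEG medium (3% ethanol, 3% glycerol) for 48 hours at 37C. Growth rescue was measured as viability by CellTiterGlo luminescence after 10 minutes at ambient.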
TDP-43 yeast inh: rescues yeast growth from TDP-43 toxicity; Potency, µM (titrated, usually from 46.1 µM), for the others: at the highest dose growth rescue (activation), usual class: activators; TDP-43 expressing yeast growth rescue, BacTiter-Glo, 24 h; actives 1.8% (n = 410,000); further: % of control where 0% means no effect; nearly all actives have a fitted effect of over 50% in size
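Yeast expressing TDP-43 (pregrown in raffinose, seeded at OD600=0.02 in galactose medium) exposed to compounds 24 hr at 30 deg C. Growth read by BacTiter-Glo luminescence; rescue of toxicity appears as increased signal.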
Active calls of the source: *; i = inactive; u = inconclusive; x = not tested or not shown; [ ] = another dose, or the depositor's remark. The call rests on the fitted dose curve; in most records, active means well fitted curve in the direction sought with a large enough effect; inconclusive means small, poorly fitted or top-dose-only effect, or another doubt; inactive means no such curve, though single readings can be large; an effect the other way counts as inactive or inconclusive. Potency means the concentration at half of the fitted maximal effect.

SMILES | Abeta yeast res | Glioma ERSR ind | aSyn rescue | AT treatment | Mito fusion yeast | TDP-43 yeast inh
COc1ccc(-c2nc3sc(CCNC(=O)c4ccc(Br)o4)c(C)n3n2)cc1 | i | -2.4% | x | x | x | 11.2µM*
O=c1cc(CNc2cc(C(F)(F)F)cc(C(F)(F)F)c2)nc2sccn12 | i | -5.1% | -9.5% | 0.1% | 29.3% | 17.8µM*
CCC(C)C(=O)Nc1nc(C)c(-c2csc(Nc3ccc(Cl)cc3)n2)s1 (configuration not stated) | i | -5.5% | 4.4% | 1.3% | 0.8% | 28.4%
COc1ccc(-n2c(/C=C/c3cccc4ccccc34)nc3ccccc3c2=O)cc1Cl | i | -3.7% | x | x | x | 22.0%
O=C(COC(=O)c1cccc(Cl)c1Cl)NCc1cccs1 | i | -1.1% | -0.3% | 4.2% | -10.6% | 12.6µM*
CCOc1cc(C(=O)N2CC(=O)Nc3ccc(F)cc3C2c2ccccc2)cc(OCC)c1OCC (configuration not stated) | i | -2.5% | x | x | x | 16.0%
COC(=O)c1ccccc1NC(=O)CCC(=O)N1CC(C)Sc2ccccc21 (configuration not stated) | i | -0.2% | x | x | x | 17.8µM*
CS(=O)(=O)c1ccc(-c2cccc3c2OC(CNC(=O)c2cc(C4CC4)[nH]n2)C3)cc1 (configuration not stated) | x | -2.5% | x | x | x | x
COc1cc(-c2coc3c(C(=O)NCc4ccc(OC)c(OC)c4)cccc23)ccc1O | i | -9.9% | u | x | x | 14.1µM*
CCn1c2ccccc2c2cc([N+](=O)[O-])ccc21 | i | -1.8% | 10.8% | 2.2% | 6.1% | -23.1%
CN(c1ncnc(N)c1[N+](=O)[O-])C1CCS(=O)(=O)C1 (configuration not stated) | i | -1.0% | -3.6% | 7.5% | 2.0% | 2.2%
O=C(c1ccncc1)N1CCC2(CCC(CNC(=O)C3(N4CCOCC4)CCCCC3)O2)CC1 (configuration not stated) | x | -4.5% | x | x | x | x
COc1ccc(CCNc2ncnc3c2nnn3C)cc1OC | i | -3.5% | x | x | x | u
CCCC(=O)O[C@]1(C(=O)CCl)[C@H](C)C[C@@H]2[C@H]3CCC4=CC(=O)C=C[C@]4(C)[C@@]3(F)C(=O)C[C@@]21C | x | -4.1% | x | x | x | x
CSc1c(-c2ccccn2)c(N)nn1C(=O)C1CCC1 | i | -2.9% | -12.5% | -1.2% | -5.6% | 11.2µM*
CC(C)Oc1ccc(F)cc1-c1cc(C(=O)Nc2ccccc2)[nH]n1 | i | -4.7% | 1.6% | x | x | 0.0%
O=C(O)CN1C(=O)/C(=C/c2cccc(Cl)c2)Oc2ccccc21 | i | 3.7% | -6.1% | 5.01µM* | 7.4% | -15.6%
O=C(Nc1ccon1)Nc1cccc(Cl)c1Cl | i | 5.0% | 1.3% | 0.5% | 0.6% | 12.6µM*
CC1CCCCC1Nc1nc2ccc(Cl)cc2n2cnnc12 (configuration not stated) | i | -1.1% | 9.9% | 20.8% | -42.9% | 12.6µM*
COc1ccc(C(C)C)cc1S(=O)(=O)NCCc1c(C)[nH]c2c(Cl)cccc12 | i | x | x | x | x | 6.31µM*
COc1cc(C#Cc2c(-c3cncn3C)n(C)c3ccc(-c4ccc(OC)nc4)cc23)cc(OC)c1 | i | -0.1% | -58.4% | 31.6µM* | -27.0% | -89.5%
O=C(COC(=O)/C=C/c1c(F)cccc1Cl)NCC1CCCO1 (configuration not stated) | i | -2.3% | -4.7% | 2.6% | -1.9% | -9.1%
O=C(N/N=C/C=C/c1ccccc1)c1ccncc1 | i | -2.6% | 5.7% | 4.9% | -2.2% | 9.7%
C=CCOc1ccc(/C=C/C(=O)OCC(=O)NCCc2ccccc2)cc1 | i | -2.4% | 24.2% | 2.6% | 5.4% | 25.1µM*
O=C1C2C3C=CC(C4CC34)C2C(=O)N1/N=C/c1ccc([N+](=O)[O-])o1 (configuration not stated) | i | 14.4% | 6.1% | 27.3% | -2.6% | u
SMILES | Abeta yeast res | Glioma ERSR ind | aSyn rescue | AT treatment | Mito fusion yeast | TDP-43 yeast inh
Cc1ccccc1NC(=O)c1ccc(F)c(S(=O)(=O)N(C)C2CCCCC2)c1 | u | -2.6% | x | x | x | 15.8µM*
O=C1c2cc(S(=O)(=O)N3CCOCC3)ccc2-c2ccc(S(=O)(=O)N3CCOCC3)cc21 | x | -1.1% | -7.9% | x | x | x
CCn1c2c(c3cc(OCC(C)C)ccc31)CCCC2=O | i | -2.6% | 29.4% | 31.6µM* | 14.1% | 3.4%
Cc1cc(OC(F)F)ccc1NC(=S)NC1CCCC1 | 12.6µM* | -2.3% | 3.7% | -2.2% | -8.0% | 23.0%
Nc1c(Cl)cc2c(c1Br)Cc1ccccc1-2 | i | -2.6% | 0.3% | x | x | -9.7%
CC(OC(=O)c1ccccc1Nc1ccc(SC(F)F)cc1)C(N)=O (configuration not stated) | i | 0.0% | -0.2% | 2.5% | 14.1µM* | u
COc1ccc(NC(=O)CN(C)C(=O)c2cc3c(s2)CCCCC3)cc1 | i | -3.4% | 0.1% | 9.3% | 5.0% | 28.2µM*
COc1ccc(C(=O)c2sc(Nc3ccccc3F)nc2N)cc1 | i | u | 13.3% | -17.5% | 4.0% | 20µM*
O=C(CSc1ncnc2sc3c(c12)CCCC3)c1ccco1 | i | 4.5% | 5.4% | -2.5% | 20.6% | 10µM*
CN1/C(=C\C(=O)COC(=O)c2ccccc2O)C(C)(C)c2ccccc21 | i | 0.6% | -26.5% | 19.0% | 2.7% | -18.6%
O=C(COC(=O)/C=C/c1ccc(Cl)cc1Cl)NCC1CCCO1 (configuration not stated) | i | -2.4% | 5.1%[1.84 µM] | 2.6% | x | 20µM*
CCOC(=O)c1ccc(NC(=O)CSc2c3c(nc4cc(Cl)ccc24)CCCC3)cc1 | i | -2.1% | x | x | x | 15.8µM*
COc1cc(C(O)c2nc(-c3csc4ccccc34)cs2)ccc1F (configuration not stated) | u | 1.8% | u | x | x | 20µM*
COc1ccc(CCNC(=O)Cn2c(=O)n(-c3ccc(F)cc3)c(=O)c3sccc32)cc1OC | i | 1.1% | 0.562µM* | -2.0% | -4.4% | 3.8%
c1ccc(N2CCN(Cc3nc4ccccc4[nH]3)CC2)nc1 | i | -6.3% | -8.0% | 9.9% | -2.8% | -4.7%
O=C(CN1CCCN(Cc2ccccc2F)S1(=O)=O)Nc1ccc(F)c(Cl)c1 | u | -3.6% | x | x | x | 11.2µM*
O=C(c1cc(-c2ccccc2)on1)N1CCOc2ccc(CN3CCN(c4ccccn4)CC3)cc2C1 | x | -2.8% | x | x | x | x
CO[C@H]1COC(=O)[C@H]2CCCN2C(=O)[C@@H](C)COC(=O)C/C=C\[C@@H]1C | x | -3.1% | x | x | x | x
COc1ccc(S(=O)(=O)Nc2cccc(-c3ccc(N4CCCCC4)nn3)c2)cc1F | i | -1.1% | x | x | x | -17.4%
